Experimental data from PubChem BioAssay AID488969 (Vanderbilt High Throughput Screening Facility, 2010).
Whole data set: some 110,000 compounds, median “z-score” near -0.1, cut for the highest 2% near 2. Shown is part of a subset that was picked to be rich in the highest values. The source made the active and inactive calls.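 How the source made its calls: active means z-score in the third read window above 3 or below -3; inactive means the rest.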

Target: Metabotropic glutamate receptor 8 (Rattus norvegicus) (UniProt P70579)
Sequence (P70579 whole entry, looked up): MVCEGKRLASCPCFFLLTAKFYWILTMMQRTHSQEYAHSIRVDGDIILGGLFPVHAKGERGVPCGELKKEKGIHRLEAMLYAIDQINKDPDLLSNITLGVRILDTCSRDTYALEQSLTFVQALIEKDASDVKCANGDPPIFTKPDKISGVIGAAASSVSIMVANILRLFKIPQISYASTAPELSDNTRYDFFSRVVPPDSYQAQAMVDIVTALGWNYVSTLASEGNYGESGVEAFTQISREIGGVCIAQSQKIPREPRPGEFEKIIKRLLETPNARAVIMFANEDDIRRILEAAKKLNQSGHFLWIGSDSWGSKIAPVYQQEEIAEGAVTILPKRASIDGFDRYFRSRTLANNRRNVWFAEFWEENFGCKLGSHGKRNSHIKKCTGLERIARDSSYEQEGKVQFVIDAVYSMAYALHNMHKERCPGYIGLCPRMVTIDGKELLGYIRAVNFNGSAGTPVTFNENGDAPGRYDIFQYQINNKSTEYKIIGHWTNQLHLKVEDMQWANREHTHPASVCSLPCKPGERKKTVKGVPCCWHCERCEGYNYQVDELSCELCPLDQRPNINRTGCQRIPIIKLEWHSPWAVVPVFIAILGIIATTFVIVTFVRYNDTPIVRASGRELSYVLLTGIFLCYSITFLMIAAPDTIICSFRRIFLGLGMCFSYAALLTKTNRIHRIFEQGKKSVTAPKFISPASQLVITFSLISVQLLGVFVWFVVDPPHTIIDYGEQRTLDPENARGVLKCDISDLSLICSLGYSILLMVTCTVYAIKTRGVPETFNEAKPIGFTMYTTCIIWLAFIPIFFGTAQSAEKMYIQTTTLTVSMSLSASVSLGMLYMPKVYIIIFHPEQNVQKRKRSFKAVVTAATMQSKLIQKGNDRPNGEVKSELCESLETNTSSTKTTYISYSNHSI
Assay: mGluR8 Gi/Go-coupled signaling modulation – cell-based, rat, thallium flux, HTS, primary screen (AID 488969)
Conditions: HEK293 rat mGluR8, GIRK (G protein-gated inwardly rectifying potassium channel) thallium flux, FluoZin2; at 10 µM; stronger effect = higher value; submaximal glutamate (EC20) added with thallium

| Structure (SMILES) | z-score |
| --- | --- |
| CCOC(=O)C1CCN(C(=O)CSc2nnc(-c3ccco3)n2-c2ccccc2)CC1 | -0.369 |
| S=c1[nH]nc(-c2ccco2)n1/N=C/c1ccc(Cl)c(Cl)c1 | 1.59 |
| O=C(Cn1nnc(-c2ccccc2NC(=O)c2ccccc2)n1)Nc1ccc2c(c1)OCCO2 | 0.418 |
| c1ccc(-c2noc(CSc3nnnn3C3CCCCC3)n2)cc1 | -0.0529 |
| CCOc1cc(N2CCOCC2)c(OCC)cc1NC(=O)COC(=O)c1cccc2ccccc12 | -0.0215 |
| COc1ccc2cc(S(=O)(=O)NCCCN3CCOCC3)ccc2c1 | -0.0146 |
| COc1ccc(NS(=O)(=O)c2cc(S(C)(=O)=O)ccc2C)cc1 | -0.235 |
| O=C(NCc1ccncc1)/C(=N/O)c1ccccc1 | 1.14 |
| O=C(COc1ccc(S(=O)(=O)NC2CCCCC2)cc1Cl)N1CCN(c2ccccc2)CC1 | 1.16 |
| COC(=O)c1ccc(C(=O)OC)c(NC(=O)CSc2ccccn2)c1 | -0.644 |
| CCOC(=O)COc1cc(Br)c(/C=N/Nc2ccccc2)cc1OC | -0.0959 |
| COC(=O)c1sc(NC(=S)NC(=O)c2ccccc2Cl)nc1C | 5.46 (active) |
| O=C(N/N=C/c1ccc[nH]1)c1ccccc1[N+](=O)[O-] | -0.104 |
| Cc1ccccc1C(=O)Oc1cccc(Nc2ncnc3ccccc23)c1 | -1.4 |
| N#Cc1cc(Oc2cccnc2)c(Oc2cccnc2)cc1C#N | 0.18 |
| Cc1sc(NC(=S)NC(=O)C(C)(C)C)c(C(N)=O)c1C | -0.0974 |
| Cc1cc(=O)[nH]c(N/N=C/c2cccs2)n1 | -0.0197 |
| CCc1ccc(/C=c2\s/c(=C\C(=O)C(C)(C)C)[nH]c2=O)cc1 | 7.24 (active) |
| COc1cc(S(=O)(=O)N(Cc2ccc(C)cc2)Cc2ccco2)ccc1-n1cnnn1 | 0.205 |
| CCCCCCC(=O)N/N=C1\CCCc2ccccc21 | -0.118 |
| O=C(Nc1ccc(F)cc1)NC1CCCCC1 | 0.532 |
| O=C(Nc1nc2c(Cl)cccc2s1)c1ccc(Br)o1 | 0.452 |

| Structure (SMILES) | z-score |
| --- | --- |
| CC(C)Oc1cccc(C(=O)NC(=S)Nc2ccccc2)c1 | 3.26 (active) |
| CCOc1ccc(C(=O)CC(=O)C(=O)NCCc2ccc(OC)c(OC)c2)cc1 | -0.0424 |
| Cc1ccc(C)c(OCC(=O)N/N=C/c2c(C)nn(-c3ccccc3)c2Cl)c1 | 2.98 |
| Cc1ccc(CN2C3=NCCCN3c3ccccc32)cc1 | 3.51 (active) |
| Cc1ccc(N=C(NO)c2nonc2N)cc1 | -1.5 |
| Clc1cccc(/C=N/Nc2nc(Cl)nc3ccccc23)c1 | -0.0962 |
| O=C(CSCc1cnn(-c2ccccc2)c1-n1cccc1)NCc1ccc2c(c1)OCO2 | 0.533 |
| COc1ccc(S(=O)(=O)NC(C)C(=O)O)cc1 (stereo not given) | -0.408 |
| COC(=O)c1sccc1NC(=O)CSc1ccccc1NS(=O)(=O)c1ccccc1Cl | 3.17 (active) |
| CCc1nnc(NS(=O)(=O)c2ccc(NC(=S)NC(=O)c3ccc(F)cc3)cc2)s1 | 0.102 |
| COc1ccc(CCNC(=O)c2nc3ncccn3n2)cc1OC | 0.169 |
| COc1cc2c(cc1NCc1ccccn1)oc1ccccc12 | -0.0883 |
| Cn1c(C(=O)NCCCN2CCCC2=O)cc2c(=O)n(C)c3ccccc3c21 | -0.963 |
| CCC1(c2ccc(Cl)cc2)NC(=S)N(c2ccccc2)N1 (stereo not given) | 4.78 (active) |
| CCOC(=O)c1c(NC(=O)c2ccccc2C)sc2c1CC(C)(C)OC2 | -0.332 |
| CC(C)NC(=O)C12CC3CC(C1)CC(n1cnc(Cl)n1)(C3)C2 | -0.0733 |
| O=C(Nc1nnc(-c2ccco2)o1)c1cccc2ccccc12 | 0.259 |
| Cc1ccc(S(=O)(=O)N(CCC(=O)O)Cc2ccc(Cl)cc2)cc1 | -0.125 |
| COc1cc(/C=N/OCC(=O)Nc2ccc(OC(F)F)cc2)ccc1OCc1ccccc1 | -0.0267 |
| CCC/C(O)=C1\C(=O)CCCC1=NCCCCCC(=O)O | 0.156 |
| COc1cc(NC(=O)CS(=O)(=O)c2ccc(C)cc2)cc(OC)c1OC | 3.72 (active) |
| COc1cc(/C=C2/SC(=S)NC2=O)ccc1OS(=O)(=O)c1ccc(C)cc1 | -2.12 |

| Structure (SMILES) | z-score |
| --- | --- |
| CCCCNC(=O)/C=C/c1cccs1 | -0.364 |
| CCOC(=O)C(CC)n1cnc2c(nnn2-c2ccc(C)cc2)c1=O (stereo not given) | -0.636 |
| CCOC(=O)C(CCCOc1cccc(CC)c1)C(=O)OCC | 0.094 |
| CCc1cccc(NC(=O)CN(c2ccc(OC)cc2)S(=O)(=O)c2c(C)n[nH]c2C)c1 | 0.317 |
| CCc1ccc(OCC(=O)NC(=S)Nc2ccc(F)cc2)c(Br)c1 | 0.182 |
| Cc1cccc(C(=O)NC(=S)Nc2ccccc2C(F)(F)F)c1 | 3.38 (active) |
| CC(/C=N/NC(=O)c1ccc(Br)cc1)=C\c1ccccc1 | -1.26 |
| Cc1ccccc1NC(=S)NC(=O)CCc1ccccc1 | 2.94 |
| COc1cc(/C=C2/SC(N)=NC2=O)ccc1Oc1ccc([N+](=O)[O-])cc1[N+](=O)[O-] | -0.644 |
| CCc1cccc(NC(=O)CCSCCC(=O)Nc2cccc(CC)c2)c1 | 3.02 (active) |
| CC(C)=CC[N+]1(C)CCCCC1 | 1.14 |
| C=CCn1c(SCc2c(F)c(F)c(F)c(F)c2F)nc(O)cc1=O | -0.151 |
| Cc1cc(N2CCC(C)CC2)n2ncc(-c3ccccc3)c2n1 | 3.32 (active) |
| N#C/C(=C/c1ccc(OCc2ccccc2)cc1)C(=O)NC1CCCCC1 | 0.0182 |
| O=c1cc(C(F)(F)F)oc2c1ccc1ccccc12 | -0.211 |
| CNC(=O)C1CC(=O)N(c2ccc(C)cc2)C1 (stereo not given) | 0.338 |
| CCN(CC)CCC(=O)Nc1ccc2c(c1)N(C(=O)CN(CC)CC)c1ccccc1CC2 | -0.214 |
| Cc1cc(C(=O)CSc2n[nH]c(N)n2)c(C)n1-c1cc(F)ccc1F | 6.6 (active) |
| O=C(NC(C(=O)N/N=C/c1c2ccccc2cc2ccccc12)c1n[nH]c(=O)c2ccccc12)c1ccccc1 (stereo not given) | -0.183 |
| O=c1oc2ccccc2c(Nc2cccc3ccccc23)c1[N+](=O)[O-] | -0.861 |
| O=C(CSc1nc(-c2ccccc2)cc(C(F)(F)F)n1)NCCN1CCOCC1 | 2.92 |
| O=S(=O)(c1ccccc1Cl)N1CCCC1c1nc(-c2ccc(Cl)cc2)no1 (stereo not given) | 0.14 |

| Structure (SMILES) | z-score |
| --- | --- |
| COc1ccc(NC(=S)N2CCN(C/C=C/c3ccccc3)CC2)cc1 | -0.821 |
| CCOc1ccc(C(=O)CN2CCN(S(=O)(=O)c3ccc(OC)cc3)CC2)cc1 | -0.414 |
| O=C(/C=C/c1ccc2c(c1)OCCCO2)c1ccccc1O | 0.562 |
| COc1ccccc1NC(=O)c1cc(C(=O)Nc2ccccc2OC)cc(N2C(=O)CCC2=O)c1 | 4.66 (active) |
| Cc1cccc2cc(/C=N/NC(=O)c3ccccc3O)c(Cl)nc12 | 0.0387 |
| COc1ccc(C(C)N2CC34C=CC(O3)C(C(=O)O)C4C2=O)cc1 (stereo not given) | 0.302 |
| CC1CCc2nn(CC(=O)N3CCc4ccccc43)cc2C1 (stereo not given) | 0.16 |
| O=C(C/C(=N\NC(=O)c1ccccc1Br)C(F)(F)F)c1cccs1 | 0.65 |
| CCN(C(=O)c1ccco1)c1nc(CC(=O)Nc2ccc(Cl)cc2)cs1 | -0.635 |
| O=C(Nc1nc2ccccc2s1)c1ccc(Cl)s1 | 1.22 |
| Cc1ccccc1-c1nc(CN2CCC(C(=O)NCCCN3CCCC3)CC2)c(C)o1 | 2.76 |
| CC(C)CCNC(=O)C(c1cccnc1)N(CCc1ccccc1)C(=O)Cn1nnc2ccccc21 (stereo not given) | 0.555 |
| CCOC(=O)c1sc(NN=C(C(=O)OC)C(=O)OC)c(C(=O)OCC)c1C | 2.57 |
| O=C(CCC(=O)OCC(=O)c1ccc(Cl)cc1Cl)Nc1cccc2cccnc12 | 0.0344 |
| COCCn1c(=S)[nH]c2cc(C(=O)N3CCN(c4ccccc4OC)CC3)ccc2c1=O | -0.495 |
| Cc1ccccc1C(=O)NC(=S)NCC(=O)c1ccccc1 | -0.0957 |
| COc1cnc(-c2ccccn2)nc1Sc1ccc(Cl)cc1 | -0.328 |
| O=C(Cn1nc(Cc2cccnc2)c2ccccc2c1=O)N1CCN(C(=O)c2ccco2)CC1 | -0.426 |
| O=c1[nH]cnc2c1sc1nc(-c3ccccc3)c3c(c12)CCCC3 | 0.204 |
| CC(C)(C)CC(C)(C)NCC(O)COc1c(F)cc(Br)cc1F (stereo not given) | 3.25 (active) |
| C/C(=N\NS(=O)(=O)c1ccc(C)cc1)c1ccc(Br)s1 | -0.207 |
| CC12CCC(C(=O)N(Cc3ccccc3)Cc3ccccc3)(OC1=O)C2(C)C (stereo not given) | -0.0292 |

| Structure (SMILES) | z-score |
| --- | --- |
| O=C(Cc1ccccc1)N1CCN(C(=O)c2ccco2)CC1 | -0.0691 |
| Cc1nc2ccc(NS(=O)(=O)c3ccc(C)c(C)c3)cc2s1 | -0.187 |
| CCC1(C)CC(c2csc(N)n2)CCO1 (stereo not given) | 2.98 |
| CCCNC1=C(N(C(C)=O)c2cccc(F)c2)C(=O)c2ccccc2C1=O | -1.55 |
| O=C(c1ccccc1)c1ccc(OCCCN2CCCCC2)cc1 | 1.54 |
| Cc1ccc(C)c(S(=O)(=O)N2C(=S)NC(=O)C2C(C)C)c1 (stereo not given) | 0.0469 |
| Cc1c(CCOC(=O)C2C3CC4CC(C3)CC2C4)sc[n+]1CC(=O)c1ccc(Br)cc1 (stereo not given) | 2.48 |
| COc1ccc(Cc2nnc(SCc3c(C)noc3C)n2C2CCCCC2)cc1OC | 0.045 |
| O=C(COC(=O)c1ccc(Br)o1)Nc1cccc(S(=O)(=O)N2CCCCCC2)c1 | 0.698 |
| COc1cccc(/C=N/NC(=O)c2nc(-c3ccccc3)cc(-c3ccccc3)n2)c1 | -0.286 |
| CC(OC(=O)CN(C)S(=O)(=O)c1ccc(Cl)cc1)C(=O)Nc1ncc(Cl)cc1Cl (stereo not given) | -0.285 |
| O=c1c2c3c(sc2nc2n1CCCCC2)CCC3 | -0.21 |
| CCC1CCCCN1C(=O)c1cc2cc(Br)ccc2oc1=O (stereo not given) | 7.8 (active) |
| N#Cc1c(NC(=S)NC(=O)c2ccccc2)sc2c1CCC2 | 0.849 |
| Cc1nn(C)cc1CNC(=O)Nc1ccc(Cl)c(Cl)c1 | 2.06 |
| Cc1ccc([N+](=O)[O-])cc1NC(=S)NC(=O)C(C)(C)C | 0.72 |
| O=C(NCCCc1ccccc1)Nc1ccccc1 | 0.456 |
| COc1cc(C(=O)NNC2=CC(=O)CC(C)(C)C2)cc(OC)c1OC | -0.21 |
| Cc1c(NC(=S)NC(NC(=O)CC(C)C)C(Cl)(Cl)Cl)c(=O)n(-c2ccccc2)n1C (stereo not given) | 2.53 |
| Cc1cccc(-c2nc(CSCC(=O)N3CCN(c4ccccn4)CC3)c(C)o2)c1 | -1.37 |
| COc1ccc(S(=O)(=O)N(CCc2ccccc2)CC(=O)N/N=C/c2ccc3c(c2)OCO3)cc1 | -0.0021 |
| CCN(CC)CCCn1c(=S)[nH]c2cc(Cl)ccc2c1=O | 4.1 (active) |
